# Test results published in the supplement of paper PMC10849652.
# About 7,900 targets were measured; listed, in parts, are those with a hit and a random draw of the rest. About 0.6% of all pairs of compound and target were hits. Values without a mark were called inactive.
# What was measured:
# Assay in all cases: log2 fold change, soluble protein after heating vs DMSO (PISA); higher = thermal stabilisation; K562 cells, 10 uM, 30 min; active = over 0.2 and 3.5 SD of the protein, either way, in both replicates (recomputed)
# [1] = compound: CC1=C(C=C(C=C1)NC(=O)C2=CC(=CC=C2)C(C)(C)C#N)NC3=CC4=C(C=C3)N=CN(C4=O)C
# Summary of the method: (§1)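 K562 cells at 2×10^6 cells/mL were treated for 30 min with 10 μM compound, and aliquots were heated for 3 min over 48°C-58°C before pooling. Extraction used PBS with 0.5% NP-40 at 4°C, and soluble protein was the supernatant after 21,000xg for 90 min, measured by TMTpro 16plex LC-MS/MS with channel sums equalised. Thermal stability values, relative to control samples and from duplicates, are log2 fold changes.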
# [2] = compound: CC1=C(C=C(C=C1)NC(=O)C2=CC(=CC=C2)N(C)C)NC(=O)C3=CC=C(C=C3)O
# Summary of the method: as §1
# [3] = compound: CC1=CC=C(C=C1)SC2=C3C=C(SC3=CN=C2)C(=O)N
# Summary of the method: as §1
# [4] = compound: CC1=NC(=CC=C1)C2=C(N=C(N2)C(C)(C)C)C3=CC4=NC=CN=C4C=C3
# Summary of the method: as §1
# Nexturastat A = compound: CCCCN(Cc1ccc(C(=O)NO)cc1)C(=O)Nc1ccccc1 [Nexturastat A]
# Summary of the method: as §1
# vemurafenib = compound: CCCS(=O)(=O)Nc1ccc(F)c(C(=O)c2c[nH]c3ncc(-c4ccc(Cl)cc4)cc23)c1F [vemurafenib]
# Summary of the method: as §1
# [5] = compound: CCCS(=O)(=O)Nc1ccc(F)c(C(=O)c2c[nH]c3ncc(Cl)cc23)c1F
# Summary of the method: as §1
# [6] = compound: CCCc1cc(C)[nH]c(=O)c1CNC(=O)c1cc(-c2ccnc(N3CCN(C)CC3)c2)cc2c1cnn2C(C)C
# Summary of the method: as §1
# givinostat = compound: CCN(CC)Cc1ccc2cc(COC(=O)Nc3ccc(C(=O)NO)cc3)ccc2c1 [givinostat]
# Summary of the method: as §1
# barasertib = compound: CCN(CCCOc1ccc2c(Nc3cc(CC(=O)Nc4cccc(F)c4)[nH]n3)ncnc2c1)CCOP(=O)(O)O [barasertib]
# Summary of the method: as §1
# Sequence of UniProt O94806 (O94806 whole entry, looked up): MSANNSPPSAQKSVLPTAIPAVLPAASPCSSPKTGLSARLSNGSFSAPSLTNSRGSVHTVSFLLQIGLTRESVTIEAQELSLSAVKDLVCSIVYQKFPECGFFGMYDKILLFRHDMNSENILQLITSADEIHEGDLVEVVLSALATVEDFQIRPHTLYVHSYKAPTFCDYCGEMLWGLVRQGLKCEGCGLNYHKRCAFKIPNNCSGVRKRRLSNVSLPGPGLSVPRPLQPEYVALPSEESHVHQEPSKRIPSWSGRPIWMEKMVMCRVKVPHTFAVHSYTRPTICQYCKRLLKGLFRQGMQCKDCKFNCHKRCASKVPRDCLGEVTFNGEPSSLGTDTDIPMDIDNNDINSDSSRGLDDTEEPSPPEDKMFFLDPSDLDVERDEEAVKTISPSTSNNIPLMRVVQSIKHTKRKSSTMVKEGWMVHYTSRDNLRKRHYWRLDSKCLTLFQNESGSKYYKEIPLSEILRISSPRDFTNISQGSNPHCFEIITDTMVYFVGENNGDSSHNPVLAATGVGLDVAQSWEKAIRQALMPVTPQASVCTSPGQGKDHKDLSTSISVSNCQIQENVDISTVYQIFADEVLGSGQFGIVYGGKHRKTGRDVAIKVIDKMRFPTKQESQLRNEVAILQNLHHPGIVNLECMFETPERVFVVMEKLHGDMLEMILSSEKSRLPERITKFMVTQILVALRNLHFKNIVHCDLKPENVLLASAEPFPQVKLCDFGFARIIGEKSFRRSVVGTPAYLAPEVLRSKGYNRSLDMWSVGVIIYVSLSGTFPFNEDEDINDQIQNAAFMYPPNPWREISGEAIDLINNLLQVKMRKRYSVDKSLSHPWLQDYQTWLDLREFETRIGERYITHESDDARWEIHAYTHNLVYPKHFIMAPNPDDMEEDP
# Sequence of UniProt Q86YH6 (Q86YH6 whole entry, looked up): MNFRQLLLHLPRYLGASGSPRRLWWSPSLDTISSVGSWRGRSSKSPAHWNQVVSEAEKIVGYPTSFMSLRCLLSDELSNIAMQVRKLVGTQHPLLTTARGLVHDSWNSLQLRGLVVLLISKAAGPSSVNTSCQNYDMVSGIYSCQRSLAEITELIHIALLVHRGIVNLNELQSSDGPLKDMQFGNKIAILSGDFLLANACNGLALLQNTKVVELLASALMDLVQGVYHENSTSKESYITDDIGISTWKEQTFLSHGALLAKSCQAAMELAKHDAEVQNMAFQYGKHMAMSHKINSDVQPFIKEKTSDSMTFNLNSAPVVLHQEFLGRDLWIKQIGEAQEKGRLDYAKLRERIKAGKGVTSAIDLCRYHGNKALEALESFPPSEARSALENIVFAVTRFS
# Sequence of UniProt Q7Z3K3 (Q7Z3K3 whole entry, looked up): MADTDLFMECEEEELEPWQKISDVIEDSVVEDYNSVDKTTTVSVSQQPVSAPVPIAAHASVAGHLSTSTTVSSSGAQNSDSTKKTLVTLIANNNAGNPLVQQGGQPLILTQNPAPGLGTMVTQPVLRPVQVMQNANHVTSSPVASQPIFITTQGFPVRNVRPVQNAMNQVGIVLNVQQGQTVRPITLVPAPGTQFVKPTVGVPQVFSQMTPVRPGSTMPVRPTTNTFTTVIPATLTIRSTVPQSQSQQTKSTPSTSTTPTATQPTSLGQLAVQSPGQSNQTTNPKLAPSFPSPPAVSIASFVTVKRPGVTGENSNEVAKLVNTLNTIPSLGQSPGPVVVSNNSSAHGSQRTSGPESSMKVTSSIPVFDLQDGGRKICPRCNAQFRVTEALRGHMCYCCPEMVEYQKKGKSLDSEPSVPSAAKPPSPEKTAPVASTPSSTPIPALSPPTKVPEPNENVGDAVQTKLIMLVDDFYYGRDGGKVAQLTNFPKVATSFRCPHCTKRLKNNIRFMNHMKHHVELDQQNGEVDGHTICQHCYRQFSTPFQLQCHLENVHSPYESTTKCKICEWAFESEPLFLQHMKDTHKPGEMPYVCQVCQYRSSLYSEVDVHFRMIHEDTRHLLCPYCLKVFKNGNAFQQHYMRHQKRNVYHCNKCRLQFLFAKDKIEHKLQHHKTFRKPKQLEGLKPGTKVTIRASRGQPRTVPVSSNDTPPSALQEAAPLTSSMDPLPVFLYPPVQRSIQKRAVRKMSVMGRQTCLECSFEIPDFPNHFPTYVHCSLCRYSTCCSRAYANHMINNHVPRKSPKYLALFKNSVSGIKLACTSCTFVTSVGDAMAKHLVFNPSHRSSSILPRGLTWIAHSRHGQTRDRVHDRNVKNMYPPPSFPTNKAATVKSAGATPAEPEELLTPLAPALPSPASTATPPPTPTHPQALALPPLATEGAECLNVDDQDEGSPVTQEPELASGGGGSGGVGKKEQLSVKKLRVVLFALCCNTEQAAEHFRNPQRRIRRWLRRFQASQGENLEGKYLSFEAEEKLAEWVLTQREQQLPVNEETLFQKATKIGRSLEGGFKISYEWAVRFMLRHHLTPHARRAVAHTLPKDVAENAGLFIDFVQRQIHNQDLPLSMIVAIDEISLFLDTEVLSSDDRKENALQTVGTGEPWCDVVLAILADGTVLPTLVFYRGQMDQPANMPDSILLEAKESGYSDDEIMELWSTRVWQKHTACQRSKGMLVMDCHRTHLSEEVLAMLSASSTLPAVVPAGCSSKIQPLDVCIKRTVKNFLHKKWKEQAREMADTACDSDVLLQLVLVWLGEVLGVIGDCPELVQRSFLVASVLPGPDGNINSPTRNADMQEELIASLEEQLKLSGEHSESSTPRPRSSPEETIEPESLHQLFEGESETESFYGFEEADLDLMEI
# Sequence of UniProt O00329 (O00329 whole entry, looked up): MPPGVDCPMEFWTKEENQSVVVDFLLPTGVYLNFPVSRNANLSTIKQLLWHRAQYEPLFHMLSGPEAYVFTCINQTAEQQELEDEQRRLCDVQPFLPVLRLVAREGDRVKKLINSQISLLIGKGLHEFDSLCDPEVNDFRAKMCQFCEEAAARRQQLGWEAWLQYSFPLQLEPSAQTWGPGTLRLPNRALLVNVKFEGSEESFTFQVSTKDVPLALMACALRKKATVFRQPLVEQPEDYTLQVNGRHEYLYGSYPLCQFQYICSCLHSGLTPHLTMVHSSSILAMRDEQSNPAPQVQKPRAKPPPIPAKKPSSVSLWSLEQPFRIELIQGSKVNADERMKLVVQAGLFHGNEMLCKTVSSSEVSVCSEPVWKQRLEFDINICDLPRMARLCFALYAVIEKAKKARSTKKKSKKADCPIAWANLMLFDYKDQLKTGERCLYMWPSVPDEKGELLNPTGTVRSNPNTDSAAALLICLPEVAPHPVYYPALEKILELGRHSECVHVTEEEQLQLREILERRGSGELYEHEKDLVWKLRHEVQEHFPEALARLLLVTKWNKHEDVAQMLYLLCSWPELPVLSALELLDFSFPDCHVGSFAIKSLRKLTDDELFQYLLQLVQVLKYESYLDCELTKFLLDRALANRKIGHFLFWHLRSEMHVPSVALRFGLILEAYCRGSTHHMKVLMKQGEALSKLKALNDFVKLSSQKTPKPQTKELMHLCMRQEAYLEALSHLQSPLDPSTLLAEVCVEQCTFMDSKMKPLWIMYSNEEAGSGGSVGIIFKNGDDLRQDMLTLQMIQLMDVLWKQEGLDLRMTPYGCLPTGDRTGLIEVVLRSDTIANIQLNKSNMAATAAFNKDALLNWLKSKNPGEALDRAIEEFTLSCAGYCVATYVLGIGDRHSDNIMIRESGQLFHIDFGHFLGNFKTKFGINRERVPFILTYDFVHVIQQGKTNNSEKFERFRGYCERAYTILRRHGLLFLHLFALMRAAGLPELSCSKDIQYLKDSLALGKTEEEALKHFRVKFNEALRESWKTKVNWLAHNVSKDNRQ
# Sequence of UniProt Q9NW08 (Q9NW08 whole entry, looked up): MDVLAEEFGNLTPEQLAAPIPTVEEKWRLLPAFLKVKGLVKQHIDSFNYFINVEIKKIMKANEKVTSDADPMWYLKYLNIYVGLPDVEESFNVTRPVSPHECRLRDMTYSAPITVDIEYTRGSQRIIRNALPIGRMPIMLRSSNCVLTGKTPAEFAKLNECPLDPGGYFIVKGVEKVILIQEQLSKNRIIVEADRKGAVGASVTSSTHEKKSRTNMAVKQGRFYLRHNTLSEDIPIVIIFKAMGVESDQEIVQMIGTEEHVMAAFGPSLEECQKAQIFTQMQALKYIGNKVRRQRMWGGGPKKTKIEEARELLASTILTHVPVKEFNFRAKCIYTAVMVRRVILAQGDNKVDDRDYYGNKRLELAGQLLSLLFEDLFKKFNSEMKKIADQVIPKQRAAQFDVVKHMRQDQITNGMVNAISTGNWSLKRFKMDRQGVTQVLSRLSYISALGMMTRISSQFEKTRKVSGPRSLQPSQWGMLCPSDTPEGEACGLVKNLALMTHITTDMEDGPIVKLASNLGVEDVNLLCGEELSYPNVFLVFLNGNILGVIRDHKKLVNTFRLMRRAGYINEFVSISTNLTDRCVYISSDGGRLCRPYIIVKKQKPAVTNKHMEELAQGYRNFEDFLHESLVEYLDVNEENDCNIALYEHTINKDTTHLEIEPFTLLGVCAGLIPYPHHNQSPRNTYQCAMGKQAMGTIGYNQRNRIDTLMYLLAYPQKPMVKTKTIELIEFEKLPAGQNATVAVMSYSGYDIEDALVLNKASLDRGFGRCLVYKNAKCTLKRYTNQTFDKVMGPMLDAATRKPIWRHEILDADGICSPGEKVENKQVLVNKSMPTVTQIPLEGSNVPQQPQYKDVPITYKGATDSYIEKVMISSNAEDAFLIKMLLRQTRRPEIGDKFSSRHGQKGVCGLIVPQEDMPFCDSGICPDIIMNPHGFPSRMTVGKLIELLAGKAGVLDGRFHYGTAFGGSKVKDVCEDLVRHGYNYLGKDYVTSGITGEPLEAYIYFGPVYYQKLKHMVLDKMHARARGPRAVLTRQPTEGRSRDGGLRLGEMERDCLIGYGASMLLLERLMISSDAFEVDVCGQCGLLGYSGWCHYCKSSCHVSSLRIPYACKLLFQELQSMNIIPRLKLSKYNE
Target,log2 fold change [1],log2 fold change [2],log2 fold change [3],log2 fold change [4],log2 fold change (Nexturastat A),log2 fold change (vemurafenib),log2 fold change [5],log2 fold change [6],log2 fold change (givinostat),log2 fold change (barasertib)
PCID2 (UniProt Q5JVF3),0.024,-0.026,-0.066,0.033,0.153,0.069,0.202,0.071,0.114,-0.016
POP1 (UniProt Q99575),0.03,-0.001,0.004,-0.02,-0.011,-0.004,0.021,0.018,-0.009,-0.042
PECAM1 (UniProt P16284),-0.092,-0.019,-0.013,-0.113,0.068,-0.049,0.004,-0.015,0.01,0.028
PBX2 (UniProt P40425),0.049,0.001,0.089,0.165,0.072,0.099,0.136,0.026,0.138,0.03
PELP1 (UniProt Q8IZL8),-0.048,0.044,0.034,-0.02,0.15,-0.01,-0.038,-0.006,0.039,-0.085
POGLUT1 (UniProt Q8NBL1),-0.063,-0.027,-0.081,-0.024,-0.025,-0.139,-0.034,0.043,0.052,-0.022
PDS5A (UniProt Q29RF7),0.093,-0.109,0.012,0.12,0.057,0.143,0.294,0,0.208,0.275
PDS5B (UniProt Q9NTI5),-0.088,0.086,0.176,0.109,-0.011,-0.032,0.32,-0.058,0.135,0.047
PGK2 (UniProt P07205),0.019,0.058,-0.075,0.05,0.039,-0.084,-0.051,-0.006,,-0.046
PRG4 (UniProt Q92954),-0.099,0.034,,0.106,-0.007,0.008,,-0.069,0.102,-0.023
PNN (UniProt Q9H307),-0.101,0.084,0.003,0.011,0.03,,0.04,0.004,0.121,0.027
PIK3CD (UniProt O00329),0.042,0.079,0.018,-0.04,-0.1,-0.051,-0.156,,-0.013,0.096
PSMD1 (UniProt Q99460),0.06,0.021,-0.001,-0.011,0.055,-0.041,-0.049,0.05,-0.046,-0.036
PI4K2B (UniProt Q8TCG2),-0.082,-0.002,,-0.013,,0.059,,0.144,0.019,0.146
PKM isoform 2 (UniProt P14618),-0.13,-0.082,0.049,0.033,0.267,0.088,0.094,0.056,,-0.005
PARP1 (UniProt P09874),0.116,-0.149,0.071,0.107,-0.13,0.112,0.145,0.555 (active),0.045,0.122
PRIM2 (UniProt P49643),-0.028,-0.018,-0.019,0.054,0.017,0.054,0.03,0.023,0.085,0.08
PDSS2 (UniProt Q86YH6),-0.215,0.017,0.093,-0.083,-0.126,-0.03,0.244,,-0.046,0.027
POM121 (UniProt Q96HA1),-0.045,-0.032,-0.056,-0.074,0.117,-0.039,0.007,,0.119,0.111
PLA2G15 (UniProt Q8NCC3),0.04,-0.013,0.005,-0.026,0.089,0.044,0.001,-0.063,0.019,0.024
POLR3B (UniProt Q9NW08),0.024,-0.062,-0.008,0.022,0.026,0.003,0.172,0.063,0.138,0.114
POLB (UniProt P06746),0.086,-0.211,0.009,,0.189,,0.178,,-0.026,
POGZ (UniProt Q7Z3K3),0.037,-0.025,0.028,0.008,-0.127,0.122,-0.024,,-0.142,
PARP16 isoform 3 (UniProt Q8N5Y8),0.066,,0.298 (active),0,0.022,-0.06,0.132,-0.016,0.04,0.032
PRKD3 (UniProt O94806),0.096,-0.052,,-0.012,,0.294,,0.115,-0.008,0.086
